The source made the active and inactive calls. Rule for the calls: active = hit-call score of the fitted dose curve at least 0.9, where 1 is the maximum; inactive = score below 0.9.
Experiment: ATG_ISRE_CIS: Attagene CIS-FACTORIAL HepG2 Assay for human Interferon Regulatory Factor 1 (IRF1) binding to an Interferon-Stimulated Response Element (ISRE) (AID 2282948)
Settings: HepG2 ISRE cis-reporter (Attagene), mRNA transcription readout; actives raise or lower the signal
Method: ATG_CIS is a cell-based, multiplexed-readout assay that uses HepG2, a human liver cell line, with measurements taken at 24 hours after chemical dosing in a 24-well plate.ATG_ISRE_CIS is one of 52 assay component(s) measured or calculated from the ATG_CIS assay. It is designed to make measurements of mRNA induction, a form of inducible reporter, as detected with fluorescence intensity signals by Reverse transcription polymerase chain reaction (RT-PCR) and Capillary electrophoresis technology.Data from the assay component ATG_ISRE_CIS was analyzed into 1 assay endpoint. This assay endpoint, ATG_ISRE_CIS, was analyzed with bidirectional fitting relative to DMSO as the negative control and baseline of activity. Using a type of inducible reporter, measures of mRNA for gain or loss-of-signal activity can be used to understand the reporter gene at the transcription factor-level as they relate to the gene IRF1. Furthermore, this assay endpoint can be referred to as a primary readout, because this assay has produced multiple assay endpoints where this one serves a reporter gene function. To generalize the intended target to other relatable targets, this assay endpoint is annotated to the dna binding intended target family, where the subfamily is interferon regulatory factors.
Human liver HepG2 cells are transiently transfected with multiple reporter transcription units (MRTUs) in 6-well plates using FuGene 6 reagent (Roche; 3 ml FuGene/1 mg DNA). The MRTU constructs are regulated by a cis-regulating element (promoter). […] A major difference between the CIS and TRANS system is that in CIS activities of endogenous TFs are measured, whereas the TRANS assay evaluates changes in activities of exogenous, chimeric NR-Gal4 proteins. […] At the end of 24 hour incubation, total RNA was isolated using TriZol reagent (Invitrogen). The isolated RNA is then reverse-transcribed using oligo(dT) primer and Mo-MLV reverse transcriptase (Invitrogen) with DNAse I (Ambion) treatment for 30 min. The one-tenth of the produced cDNA was amplified by PCR using Taq DNA polymerase (Invitrogen) and two reporter sequence-specific primers. The PCR products were fluorescently labeled by primer extension with 6-arboxyfluorescein (6-FAM) 5'-labeled reporter sequence-specific primer (2 min at 95 C, 20 s at 68 C and 10 min at 72 C) and these products were digested with 5U of HpaI (New England Biolabs) for 2h at 37 C. The fragments were purified using Qiaquick PCR columns (Qiagen), analyzed on an ABI 3130xL genetic analyzer (Applied Biosystems) with peak positions identified by using a set of X-rhodamine (ROX)-labeled MapMarker1000 molecular weight standards (BioVentures). The raw capillary electrophoresis data was processed using Attagraph software (Attagene).

SMILES	outcome	AC50
CC(C)CP(=S)(S)CC(C)C	inactive	–
N#Cc1ccncc1	inactive	–
CCCCOC(C)=O	inactive	–
CN(CCCC(O)c1cccnc1)N=O (stereo not given)	inactive	–
C=CC(=O)OCC(COC(=O)C=C)(COC(=O)C=C)COC(=O)C=C	–	5.34 µM (active)
CCOC(=O)Cc1ccccc1	inactive	–
C#CCO	inactive	–
Nc1c(Oc2ccccc2)cc(O)c2c1C(=O)c1ccccc1C2=O	inactive	–
C[C@H]1C(=O)O[C@@H]2CCN3CC=C(COC(=O)[C@](C)(O)[C@]1(C)O)[C@H]23	inactive	–
[Cl][Sn]([c]1ccccc1)([c]1ccccc1)[c]1ccccc1	inactive	–
Oc1c(Br)cc(Br)cc1Br	inactive	–
O=S(=O)(C(Cl)(Cl)Cl)C(Cl)(Cl)Cl	–	16.4 µM (active)
O=CCCl	–	51.9 µM (active)
O=C=Nc1ccc(Cl)cc1	inactive	–
CNC(=O)O/N=C/C(C)(C)S(C)(=O)=O	inactive	–
CN(C)[C@@H]1C(=O)C(C(N)=O)=C(O)[C@@]2(O)C(=O)C3=C(O)c4c(O)ccc(Cl)c4[C@@](C)(O)[C@H]3C[C@@H]12	inactive	–
Clc1ccc(C(Cl)(Cl)Cl)cn1	inactive	–
O=S1OC[C@@H]2[C@H](CO1)[C@]1(Cl)C(Cl)=C(Cl)[C@@]2(Cl)C1(Cl)Cl (stereo not given in full)	inactive	–
Brc1ccc(Br)cc1	inactive	–
CCOC(=O)c1ccccc1S(=O)(=O)NC(=O)Nc1nc(Cl)cc(OC)n1	inactive	–

SMILES	outcome	AC50
c1csc(-c2ccc(-c3cccs3)s2)c1	–	3.41 µM (active)
Cc1ccc(OP(=O)(Oc2ccc(C)cc2C)Oc2ccc(C)cc2C)c(C)c1	inactive	–
CCC(C)(C#N)N=NC(C)(C#N)CC (stereo not given)	inactive	–
C[As+](C)(C)CC(=O)[O-]	inactive	–
Nc1ccc(Br)cc1	inactive	–
CCOP(=S)(OCC)OP(=S)(OCC)OCC	inactive	–
BrCC(Br)c1ccccc1 (stereo not given)	inactive	–
NC(=O)c1ccc(N)nc1	inactive	–
c1ccc(-c2cccc(-c3ccccc3)c2)cc1	inactive	–
O=[N+]([O-])c1cc([As](=O)(O)O)ccc1O	inactive	–
Cc1cc(Cl)ccc1OC(C)C(=O)O (stereo not given)	inactive	–
NNCCO	inactive	–
CC(C)O.CC(C)O.OCCN(CCO)CCO.OCCN(CCO)CCO.[Ti]	inactive	–
CC[N+](CC)(CC)CC	inactive	–
O=C(O)C1(c2ccc3c(c2)OC[C@H](Cc2ccc(-c4ccccc4)cc2)[C@H]3O)CCCC1	–	2.83 µM (active)
O=S(=O)(c1ccc(Cl)cc1)c1cc(Cl)c(Cl)cc1Cl	inactive	–
Cc1cccc(C)c1NC(=O)CN1CCCC1=O	inactive	–
BrCc1ccc(Br)cc1	inactive	–
COc1ccc(N)cc1	inactive	–
Brc1c(Br)c(Br)c(Oc2c(Br)c(Br)c(Br)c(Br)c2Br)c(Br)c1Br	inactive	–

Reference: PubChem BioAssay (EPA / NIEHS)
